Experimental data taken from a collection of fitness landscapes (doi:10.1016/j.celrep.2020.107928).
In all, about 81,000 sequences were measured (“one-hybrid fitness for binding parS DNA”: median about -0.17, highest 2% from about 0.51 on). This excerpt belongs to a sample that is enriched for the highest values.

B1: Caulobacter ParB omega fusion; a variant is named by its letters at X, in order, B8GW30 (parent)
chain: MESVVVGEPGMSEGRRGLGRGLSALLGEVDAAPAQAPGEQLGGSREAPIEILQRNPDQPRRTFREEDLEDLSNSIREKGVLQPILVRPSPDTAGEYQIVAGERAWRAAQRAGLKTVPIMVRELDDLAVLEIGIIENVQRADLNVLEEALSYKVLMEKFERTQENIAQTIGKSXSHVANXMRLLXLPDEVQSYLVSGELTAXHARAIAAAADPVALAKQIIEGGLSVRETEALARKAPNLSAGKSKGGRPPRVKDTDTQALESDLSSVLGLDVSIDHRGSTGTLTITYATLEQLDDLCNRLTRGI

Variants of: B1
Test: one-hybrid fitness for binding parS DNA (scaled: cognate 1, non-cognate 0); higher = stronger binding
Conditions: with parS DNA site
Outline: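 Bacterial one-hybrid selection in E. coli USO rpoZ- hisB- pyrF- with a HIS3 reporter carrying the site 19 bp from the promoter, screening Caulobacter ParB libraries with four specificity codons randomised (NNS). Cells grew 48 hours at 37°C on M9-minus-histidine plus 0.1 mM IPTG and 5 mM 3-AT. Plasmids before and after selection were Illumina-sequenced, three replicate libraries pooled, and variants under 10 reads dropped. Fitness is the log change in variant-to-wild-type read ratio, rescaled to cognate 1, non-cognate 0.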

Row | Variant | one-hybrid fitness for binding parS DNA
1 | TTSM | ≤ 0.2
2 | ICYT | ≤ 0.2
3 | SEWR | ≤ 0.2
4 | RRYA | 0.813
5 | RRRA | 0.501
6 | NRYA | ≤ 0.2
7 | DLNV | ≤ 0.2
8 | GSGS | ≤ 0.2
9 | YIFC | ≤ 0.2
10 | INTG | ≤ 0.2
11 | RVEN | 0.294
12 | RVEC | 0.805
13 | RVEM | 0.231
14 | RVEI | ≤ 0.2
15 | RVEK | ≤ 0.2
16 | RVEH | ≤ 0.2
17 | RVET | 0.691
18 | RVEG | 0.813
19 | RVEF | ≤ 0.2
20 | RVEP | ≤ 0.2
21 | RVES | 0.948
22 | RVED | ≤ 0.2
23 | HNSL | ≤ 0.2
24 | FLAG | ≤ 0.2
25 | RRQE | ≤ 0.2
26 | SFER | ≤ 0.2

Row | Variant | one-hybrid fitness for binding parS DNA
27 | HAWC | ≤ 0.2
28 | PTHS | ≤ 0.2
29 | RYAA | 0.559
30 | RYFA | 0.573
31 | PYFA | ≤ 0.2
32 | NYFA | ≤ 0.2
33 | NNWM | ≤ 0.2
34 | DTAQ | ≤ 0.2
35 | AYES | ≤ 0.2
36 | PDYS | ≤ 0.2
37 | LGYC | ≤ 0.2
38 | PVSM | ≤ 0.2
39 | NIVA | ≤ 0.2
40 | RIKA | 0.745
41 | RIVA | 0.585
42 | YQPY | ≤ 0.2
43 | GEYG | ≤ 0.2
44 | TWSS | ≤ 0.2
45 | LCRP | ≤ 0.2
46 | RKNG | 0.907
47 | RKNQ | ≤ 0.2
48 | RKDN | 0.329
49 | RKDH | 0.231
50 | RKNR | ≤ 0.2
51 | RKDG | 0.939
52 | TSWS | ≤ 0.2

Row | Variant | one-hybrid fitness for binding parS DNA
53 | KARL | ≤ 0.2
54 | PVGS | ≤ 0.2
55 | QVWC | ≤ 0.2
56 | RHFT | 0.707
57 | RHFN | 0.319
58 | RHFP | ≤ 0.2
59 | RHAT | 0.865
60 | RHAM | 0.28
61 | RHAY | 0.403
62 | HWFS | ≤ 0.2
63 | RPMV | ≤ 0.2
64 | ETTA | ≤ 0.2
65 | SPEG | ≤ 0.2
66 | RSSC | 0.966
67 | RCSC | 0.961
68 | RSSN | 0.436
69 | RESC | 0.215
70 | RSSH | ≤ 0.2
71 | RPSC | ≤ 0.2
72 | TKKI | ≤ 0.2
73 | QGCC | ≤ 0.2
74 | LEMT | ≤ 0.2
75 | CTGE | ≤ 0.2
76 | VMPA | ≤ 0.2
77 | NSSL | ≤ 0.2
78 | RLIH | 0.21

Row | Variant | one-hybrid fitness for binding parS DNA
79 | RLIT | 0.795
80 | RLPT | 0.58
81 | RLPQ | ≤ 0.2
82 | RLID | ≤ 0.2
83 | RLPK | ≤ 0.2
84 | TGTF | ≤ 0.2
85 | DRTR | ≤ 0.2
86 | QHDH | ≤ 0.2
87 | KIRG | ≤ 0.2
88 | MVRP | ≤ 0.2
89 | RAAK | ≤ 0.2
90 | RAFT | 0.847
91 | RAAT | 0.909
92 | RAAF | 0.242
93 | RAFH | 0.204
94 | RAFD | ≤ 0.2
95 | CANR | ≤ 0.2
96 | WEPV | ≤ 0.2
97 | HEHL | ≤ 0.2
98 | CTTW | ≤ 0.2
99 | FEAS | ≤ 0.2
100 | RTAA | 0.579
101 | RTFA | 0.592
102 | DTAA | ≤ 0.2
103 | DTFA | ≤ 0.2
104 | QTHE | ≤ 0.2

Row | Variant | one-hybrid fitness for binding parS DNA
105 | PSQT | ≤ 0.2
106 | QCPA | ≤ 0.2
107 | YTPS | ≤ 0.2
108 | RLAA | 0.582
109 | DLAA | ≤ 0.2
110 | RLFA | 0.606
111 | DLFA | ≤ 0.2
112 | KLFA | ≤ 0.2
113 | NLAA | ≤ 0.2
114 | IAKG | ≤ 0.2
115 | FVAR | ≤ 0.2
116 | NFIG | ≤ 0.2
117 | RFWS | 0.836
118 | RFWP | ≤ 0.2
119 | RFIS | 0.777
120 | RFID | ≤ 0.2
121 | RFIG | 0.685
122 | RFIC | 0.657
123 | RFIP | ≤ 0.2
124 | RFPC | 0.424
125 | RFIH | ≤ 0.2
126 | RFWN | ≤ 0.2
127 | RFPG | 0.502
128 | EHMG | ≤ 0.2
129 | LHVL | ≤ 0.2
130 | AIIN | ≤ 0.2

Row | Variant | one-hybrid fitness for binding parS DNA
131 | FIYG | ≤ 0.2
132 | PRHT | ≤ 0.2
133 | KCHS | ≤ 0.2
134 | KAGT | ≤ 0.2
135 | QCPW | ≤ 0.2
136 | RFLS | 0.997
137 | RFYP | ≤ 0.2
138 | RFPD | ≤ 0.2
139 | RFRD | ≤ 0.2
140 | RFYS | 1.01
141 | RFPH | ≤ 0.2
142 | RFPS | 0.551
143 | RFRN | 0.429
144 | RFRS | 0.954
145 | RFLN | 0.415
146 | RFLD | ≤ 0.2
147 | RFYD | ≤ 0.2
148 | PVIC | ≤ 0.2
149 | MHEG | ≤ 0.2
150 | VPDG | ≤ 0.2
151 | LNYC | ≤ 0.2
152 | HRFQ | ≤ 0.2
153 | VPPW | ≤ 0.2
